FAK inh = FAK kinase inhibitors, primary screen, biochemical. Focal adhesion kinase 1 (Homo sapiens), Q05397. biochemical FAK kinase activity assay. 97,000 compounds, 0.84% hits. inhibition, %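 (tested at 7 µM)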; in the data active = inhibition above about 19%
D1 mod = D1 CRE-luciferase signal change, two-sided – cell-based, HEK293 D1, dopamine EC30, D1 allosteric modulator project, primary screen; D(1A) dopamine receptor (Homo sapiens), P21728; dopamine EC30 potentiation; actives deviate in either direction; B-score at 10 µM; 58,000 compounds, 5.9% hits; AID 641, 2007;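 active = luminescence count or its row- and column-corrected plate score outside the 99.7% band of the plate's sample wells, on either side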
Mac1 fbg enh = enhancers of CD11b/CD18 adhesion to fibrinogen, primary screen, K562 cells, luminescence. ATPlite luminescence. activation, % at 10 µM. AID 1499, 2009. Integrin beta-2 (Homo sapiens) + Integrin alpha-M (Homo sapiens), P05107+P11215. 93,000 compounds, 0.07% hits;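 active = 10 µM primary screen giving 50% or more activity, confirmed by 40% or more on retest at that dose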
Target sequence (P05107 whole entry, looked up, other chains not shown): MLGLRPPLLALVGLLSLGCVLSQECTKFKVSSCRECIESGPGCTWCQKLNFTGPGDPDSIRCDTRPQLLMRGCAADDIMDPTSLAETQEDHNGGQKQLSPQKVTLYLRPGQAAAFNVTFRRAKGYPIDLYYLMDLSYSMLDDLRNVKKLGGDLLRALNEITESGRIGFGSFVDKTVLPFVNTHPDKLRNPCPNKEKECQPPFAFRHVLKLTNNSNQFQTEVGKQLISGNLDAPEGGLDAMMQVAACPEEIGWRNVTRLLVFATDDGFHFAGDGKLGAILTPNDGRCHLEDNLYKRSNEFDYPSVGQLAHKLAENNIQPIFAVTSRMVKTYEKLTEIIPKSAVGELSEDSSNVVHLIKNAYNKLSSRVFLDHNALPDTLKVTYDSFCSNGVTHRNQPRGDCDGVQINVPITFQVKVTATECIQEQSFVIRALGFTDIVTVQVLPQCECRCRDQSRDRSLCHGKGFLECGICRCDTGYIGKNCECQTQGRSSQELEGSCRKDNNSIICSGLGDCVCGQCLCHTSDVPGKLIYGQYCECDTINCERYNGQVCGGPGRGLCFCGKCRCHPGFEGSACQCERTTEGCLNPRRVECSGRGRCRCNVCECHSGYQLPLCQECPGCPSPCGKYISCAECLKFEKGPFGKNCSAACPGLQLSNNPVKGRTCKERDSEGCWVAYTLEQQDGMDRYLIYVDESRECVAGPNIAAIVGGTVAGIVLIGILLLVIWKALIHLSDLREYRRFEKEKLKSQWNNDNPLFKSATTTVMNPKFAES
Pyk2 oligo antag = antagonists of Pyk2 self-association, primary screen, Q293 cells, FERM NanoBiT luminescence, HTS | 99,000 compounds, 0.83% hits | Protein-tyrosine kinase 2-beta (Homo sapiens), Q14289 | z-score (the deposit names both 25 µM and 10 µM) | AID 1347419, 2020 | stronger effect = lower value;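 active = Z-score of -3 or lower, scaled per plate to the spread of control and sample wells; inactive = z-score above -3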;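 note: negative z-score means lost luminescence so less FERM oligomerization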
Mac1 fbg inh = inhibitors of CD11b/CD18 adhesion to fibrinogen, primary screen, K562 cells, luminescence; inhibition, % at 10 µM; ATPlite luminescence; Mn2+ added to activate the integrin; Integrin beta-2 (Homo sapiens) + Integrin alpha-M (Homo sapiens), P05107+P11215; 93,000 compounds, 0.54% hits;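 active = primary inhibition of 50% or more at 10 µM, then 40% or more on retest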
hDAT+cocaine = changed hDAT dopamine uptake under cocaine IC80, either direction, primary screen, cocaine antagonist project, cell-based, LLC-PK1 hDAT, [14C]-dopamine uptake, MLSMR. LLC-PK1 hDAT cells, [14C]-dopamine uptake with cocaine IC80; actives deviate in either direction. AID 449768, 2010. B-score at 10 µM. Sodium-dependent dopamine transporter (Homo sapiens), Q01959. 110,000 compounds, 1.3% hits;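 active = Z score or B-score, a plate-position-corrected score, falls beyond the plate's 99.7% confidence bounds, in either direction; inactive = both scores lie inside the 99.7% bounds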
A number is an active result; 0 = inactive; - = no result shown. The entries come from a sample that favours hits as a whole.

SMILES	FAK inh	D1 mod	Mac1 fbg enh	Pyk2 oligo antag	Mac1 fbg inh	hDAT+cocaine
C=C(C)[C@H]1CN[C@H](C(=O)O)[C@H]1CC(=O)O	-	-	-	-	-	0
Cc1ccc2nc3c(cc2c1)CC1(C(=O)N(C)C(=O)N(C)C1=O)C1CCCCN31 (configuration not stated)	0	0	0	0	0	2.9
Oc1ccc2c3c1O[C@H]1c4oc5ccccc5c4C[C@@]4(O)[C@@H](C2)N(CC2CC2)CC[C@]314	-	-	-	-	-	0
N[C@@H]1CCCC[C@H]1N.O=C(O)C(=O)O.[Pt]	-	-	-	-	-	0
CCn1ncc(/C=C2/CC3C4CC=C5CC(O)CCC5(C)C4CCC3(C)C2=O)c1C (configuration not stated)	0	-	-	-	-	-
Cc1ccc2c(c1)C1CN(C)CCC1N2C(=O)c1ccc(Br)o1 (configuration not stated)	0	-3.1	0	0	0	0
C[C@H](N)CN1CCc2ccc(Br)cc21	-	-	-	-	-	0
C=CCN(CC=C)Cc1c[nH]c2ccccc12	0	-5.6	0	-	0	0
CN1CCC(N(C)c2ncnc3ccc(Br)cc23)CC1	0	-4.3	0	0	0	0
CCCCCCn1c(O)c(C(C)=NC)c(=O)[nH]c1=O	0	-	0	0	0	0
O=C(Oc1c(Cl)cc(Cl)c2ccccc12)N1CCCCC1	0	-	0	0	56	0
CCCCCCn1c(O)c(C=NC2CCCCC2N)c(=O)[nH]c1=O (configuration not stated)	0	0	0	-	0	0
COc1ccc(Oc2cc(NC(=O)c3nn(C)cc3[N+](=O)[O-])cc([N+](=O)[O-])c2)cc1	0	-	0	-3.7	0	0
O=C(c1ccccc1)c1cn(CC(=O)N2CCCc3ccccc32)c2ccccc12	0	-	0	0	0	0
O=C(COC(=O)c1cccc(O)c1)Nc1ccc(Cl)cc1C(=O)c1ccccc1	-	-	0	-	0	-
CCC(=Nc1ccc(OC)cc1OC)c1c(O)n(C2CCCCC2)c(=O)[nH]c1=O	0	0	0	-3.4	0	0
Cc1cccc(N2C(=O)NC(=O)/C(=C\c3cccn3-c3ccc(Cl)cc3)C2=O)c1	0	-	-	-3.4	-	0
COC(=O)C1=C(c2cccc(OC)c2OC)C[C@@H]2CC[C@H]1N2C(=O)NC(C)C	-	-	-	-	-	0
Cc1ccc2c(c1)C1CN(C)CCC1N2C(=O)Nc1cccc(C(F)(F)F)c1 (configuration not stated)	0	-	0	0	0	0
CC1CCN(S(=O)(=O)c2ccc(NN=C(C#N)C#N)cc2)CC1	0	-	0	-	98	0
OC[C@@H](O)CCl	-	-	-	-	-	0
c1ccc2c(CCNC3=NCCC3)c[nH]c2c1	0	-2.7	0	0	0	0
Cc1ccc2c(c1)C1CN(C)CCC1N2S(=O)(=O)c1ccccc1 (configuration not stated)	0	-	0	0	0	0
O=C(Cn1cc(C(=O)c2ccccc2)c2ccccc21)NCc1ccco1	0	0	0	-3.2	0	0
O=C(Nc1ccc(Br)cc1)c1nn(C23CC4CC(CC(C4)C2)C3)cc1Br	0	-	-	0	-	3
SMILES	FAK inh	D1 mod	Mac1 fbg enh	Pyk2 oligo antag	Mac1 fbg inh	hDAT+cocaine
COc1ccc(C(=O)N2CCOCC2)cc1S(=O)(=O)N1CCC(C)CC1	0	0	0	0	0	0
COC(=O)C1=CO[C@@H](C)[C@H]2CN3CC[C@]4(C(=O)Nc5ccccc54)[C@@H]3C[C@H]12	-	-	-	-	-	0
CC[C@@H](C(N)=O)N1CCCC1=O	-	-	-	-	-	0
Cc1nc2c(=O)n(C)c(=O)nc-2n(C)n1	68	-	-	0	-	-
Cc1ccc2c(c1)[C@@H]1CN(C)CC[C@@H]1N2C(=O)Nc1cccc(C(F)(F)F)c1	0	-4.8	0	0	0	0
CCCCn1c(O)c(C(C)=NC(Cc2c[nH]c3ccccc23)C(=O)OC)c(=O)[nH]c1=O (configuration not stated)	0	0	0	0	0	2.7
CCn1c(O)c(C=NCCc2c[nH]c3ccccc23)c(=O)[nH]c1=O	0	0	0	0	0	0

Bioassay records from PubChem.
